The values that follow come from the supplement of paper PMC9177965.

The experiment concerns HT29 RNF43 G659fs (RNF43 659mut, CRISPR-edited). Kind of experiment: cell viability activity relative to DMSO (negative = inhibition); higher = more viable cells (less growth inhibition). The note with it: 5 µM; 96 h. As for the experimental part: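 Broad Repurposing Library primary screen at a single dose of 5 uM. HT29 sg-Ctrl and HT29 RNF43 G659fs CRISPR-edited isogenic cells were seeded at 2500 cells/well in 384-well plates in duplicate and treated for 96 h. Viability was read by CellTiter-Glo and reported as % activity relative to DMSO, with MG132 as the positive control (negative = growth inhibition).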
With `O=C(Nc1cc(C(F)(F)F)cc(C(F)(F)F)c1)c1cc(Cl)ccc1O`, the cell viability activity was -94.4%.

For `COc1cc(N2CCC(N3CCN(C)CC3)CC2)ccc1Nc1ncc(Cl)c(Nc2ccccc2S(=O)(=O)C(C)C)n1`, the cell viability activity is -53.9%. Take `Cc1cnc(Nc2ccc(N3CCN(C)CC3)cc2)nc1Nc1cccc(S(=O)(=O)NC(C)(C)C)c1`: the cell viability activity is -83.9%. For the molecule `CNc1nc(-c2ccc3c(N)n[nH]c3c2)cc(N2C[C@@H](C(=O)NC3CCCCC3)CC[C@H]2C)n1`, the cell viability activity is -31.4%. Consider `CNC(=O)c1c(F)cccc1Nc1nc(Nc2cc3c(cc2OC)CCN3C(=O)CN(C)C)nc2[nH]ccc12`, for which the cell viability activity is -31.8%.

For the molecule `COC(=O)C1=C(C)NC(C)=C(C(=O)OC2CCCN(Cc3ccccc3)C2)C1c1cccc([N+](=O)[O-])c1` (configuration not stated), the cell viability activity is -85.8%. As to `CCN(CC)CCOc1ccc(Nc2ncc3cc(-c4c(Cl)cccc4Cl)c(=O)n(C)c3n2)cc1`, the cell viability activity was -86.7%. In the case of `COc1cc(C(=O)N2CCC(N3CCN(C)CC3)CC2)ccc1Nc1ncc2c(n1)N(C)c1ccccc1C(=O)N2C`, the cell viability activity is -56.1%. Next, `Cc1cccc(/C=N/Nc2cc(N3CCOCC3)nc(OCCc3ccccn3)n2)c1`: -66%; `CN(C)/N=N/c1[nH]cnc1C(N)=O`: -31.5%.

For `CCCC[C@H](NC(C)=O)C(=O)N[C@H]1CC(=O)NCCCC[C@@H](C(=O)O)NC(=O)[C@H](Cc2c[nH]c3ccccc23)NC(=O)[C@H](CCCNC(=N)N)NC(=O)[C@@H](Cc2ccccc2)NC(=O)[C@H](Cc2c[nH]cn2)NC1=O`, the cell viability activity was -42.1%. On to `COc1cc(N2CCC(N3CCN(C)CC3)CC2)ccc1Nc1ncnc(Nc2ccccc2S(=O)(=O)C(C)C)n1`, for which the cell viability activity was -33.3%.
